# In PubChem BioAssay (Tox21):
# Records with an inconclusive call do not appear. Where a call stands in place of a potency, no number is given. Unmarked numbers belong to inactive results. The source made the active and inactive calls. Unless noted, the call rests on the fitted dose curve; in most records, active means well fitted curve in the direction sought with a large enough effect in the repeat runs; inconclusive means weak or mixed curves; inactive means no such curve, though single readings can be large; an effect the other way counts as inactive or inconclusive.
# Key:
# [1] = qHTS assay to identify small molecule antagonists of the estrogen related receptor (ERR) signaling pathway from Tox21 library - cell viability counter screen (AID 1224834); further: nearly all actives have a fitted effect of over 30% in size; further: potency means the concentration at half of the fitted maximal effect
# Summary of the method: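 CellTiter-Fluor fluorescence measured; ERR cells; 17.5 h compound incubation at 37 C; 30 min reagent step.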
# [2] = target: Luciferin 4-monooxygenase (Photinus pyralis) (UniProt P08659); assay: qHTS assay to identify small molecule inhibitors of firefly luciferase (AID 1224835); further: nearly all actives have a fitted effect of over 25% in size; further: potency means the concentration at half of the fitted maximal effect; on activity change, negative = inhibition: series mostly up to about 120 µM
# Summary of the method: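 Biochemical qHTS: compounds run as interplate titrations against purified firefly enzyme, with D-luciferin and ATP each at its KM concentration. Light output recorded by CCD imaging.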
# [3] = qHTS assay to identify small molecule agonists of the constitutive androstane receptor (CAR) signaling pathway - cell viability counter screen (AID 1224836); further: nearly all actives have a fitted effect of over 45% in size; further: potency means the concentration at half of the fitted maximal effect; on viability change, negative = cytotoxic: series mostly up to about 92 µM
# Summary of the method: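 Cell viability multiplexed with the CAR agonist screen: CellTiter-Fluor fluorescence after 23 hr at 37 C. HepG2-CYP2B6-hCAR cells got compounds at 15 concentrations with PK11195 at 0.75 uM final.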
# [4] = qHTS assay to identify small molecule antagonists of the constitutive androstane receptor (CAR) signaling pathway - cell viability counter screen (AID 1224837); further: nearly all actives have a fitted effect of over 45% in size; further: potency means the concentration at half of the fitted maximal effect; on activity change, negative = cytotoxicity: series mostly up to about 92 µM
# Summary of the method: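 Using CellTiter-Fluor, viability is scored in HepG2 cells stably carrying hCAR and a 2.2kb CYP2B6 reporter after 23 hr compound exposure across 15 concentrations, with CITCO present at 50 nM.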
# [5] = target: Nuclear receptor subfamily 1 group I member 3 (Homo sapiens) (UniProt Q14994); assay: qHTS assay to identify small molecule antagonists of the constitutive androstane receptor (CAR) signaling pathway (AID 1224838);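 further: HepG2 cells stably expressing hCAR with CYP2B6 luciferase reporter stimulated by CITCO; nearly all actives have a fitted effect of over 40% in size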
# Summary of the method: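 Reporter luminescence was quantified after 24 h exposure of hCAR/CYP2B6-2.2kb double-stable HepG2 cells to compounds at 15 concentrations in the presence of 50 nM CITCO final.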
# [6] = target: Nuclear receptor subfamily 1 group I member 3 (Homo sapiens) (UniProt Q14994); assay: qHTS assay to identify small molecule agonists of the constitutive androstane receptor (CAR) signaling pathway (AID 1224839);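 further: HepG2 cells stably carrying human CAR and a CYP2B6 luciferase reporter; series mostly up to about 92 µM; nearly all actives have a fitted effect of over 15% in size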
# Summary of the method: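 Luminescent ONE-Glo read-out after 24 hr, 37 C exposure of double-stable HepG2-CYP2B6-hCAR reporter cells to a 15-point compound series, in the presence of 0.75 uM PK11195 (final).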
# [7] = qHTS assay to identify small molecule antagonists of the estrogen related receptor signaling pathway with the pleiotropic PPARgamma coactivator (PGC) from Tox21 10K library - cell viability counter screen (AID 1224840; active means well fitted cell-killing curve with a large enough effect in the repeat runs, not every such curve was filed as active; further: nearly all actives have a fitted effect of over 40% in size; further: potency means the concentration at half of the fitted maximal effect)
# Summary of the method: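 Here the PGC/ERR cells serve as a cytotoxicity control: they are exposed to compounds for 17.5 hours at 37 C, and live-cell signal is quantified using CellTiter-Fluor fluorescence.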
# [8] = target: Thyrotropin receptor (Homo sapiens) (UniProt P16473); assay: qHTS assay to identify small molecule agonists of the thyroid stimulating hormone receptor (TSHR) signaling pathway (AID 1224843; calls by dose curve; further: nearly all actives have a fitted effect of over 45% in size; further: potency means the concentration at half of the fitted maximal effect)
# Summary of the method: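 TSHR-HEK293 cells in agonist mode, 30 min room-temperature step, then cAMP measured by competitive HTRF (cAMP-d2 with anti-cAMP cryptate) after 1 h at room temperature. Tested at 15 concentrations in triplicate.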
# [9] = qHTS assay to identify small molecule antagonists of the estrogen related receptor signaling pathway with the pleiotropic PPARgamma coactivator (PGC) from Tox21 10K library (AID 1224841; call rule not given here; further: series mostly up to about 92 µM; actives are mostly falling curves and most rising ones were filed inactive; nearly all actives have a fitted effect of over 50% in size)
# Summary of the method: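 Each well held 2,000 PGC/ERR cells, pre-incubated six hours (37 C, 5% CO2). Test substances in DMSO were added by pin tool and left for 18 h at 37 C before luciferase detection by One-Glo.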
# [10] = qHTS assay to identify small molecule agonists of the estrogen related receptor signaling pathway with the pleiotropic PPARgamma coactivator (PGC) from Tox21 10K library (AID 1224842); further: nearly all actives have a fitted effect of over 15% in size
# Summary of the method: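 PGC/ERR reporter cell line, 2,000 cells per well, incubated 6 h at 37 C before 23 nL compound in DMSO was added. After 18 h at 37 C, One-Glo luminescence read following 30 min at room temperature.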
# Chain of Nuclear receptor subfamily 1 group I member 3 (Homo sapiens) (Q14994 whole entry, looked up): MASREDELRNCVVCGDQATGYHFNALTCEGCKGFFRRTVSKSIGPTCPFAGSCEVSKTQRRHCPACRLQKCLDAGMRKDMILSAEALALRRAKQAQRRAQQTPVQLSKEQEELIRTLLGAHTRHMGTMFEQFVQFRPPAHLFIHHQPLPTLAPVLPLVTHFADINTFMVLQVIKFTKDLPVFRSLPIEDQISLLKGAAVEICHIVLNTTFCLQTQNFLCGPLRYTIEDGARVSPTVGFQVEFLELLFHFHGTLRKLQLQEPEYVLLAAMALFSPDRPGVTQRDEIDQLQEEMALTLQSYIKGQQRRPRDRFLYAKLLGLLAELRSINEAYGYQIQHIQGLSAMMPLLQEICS
# Chain of Luciferin 4-monooxygenase (Photinus pyralis) (P08659 whole entry, looked up): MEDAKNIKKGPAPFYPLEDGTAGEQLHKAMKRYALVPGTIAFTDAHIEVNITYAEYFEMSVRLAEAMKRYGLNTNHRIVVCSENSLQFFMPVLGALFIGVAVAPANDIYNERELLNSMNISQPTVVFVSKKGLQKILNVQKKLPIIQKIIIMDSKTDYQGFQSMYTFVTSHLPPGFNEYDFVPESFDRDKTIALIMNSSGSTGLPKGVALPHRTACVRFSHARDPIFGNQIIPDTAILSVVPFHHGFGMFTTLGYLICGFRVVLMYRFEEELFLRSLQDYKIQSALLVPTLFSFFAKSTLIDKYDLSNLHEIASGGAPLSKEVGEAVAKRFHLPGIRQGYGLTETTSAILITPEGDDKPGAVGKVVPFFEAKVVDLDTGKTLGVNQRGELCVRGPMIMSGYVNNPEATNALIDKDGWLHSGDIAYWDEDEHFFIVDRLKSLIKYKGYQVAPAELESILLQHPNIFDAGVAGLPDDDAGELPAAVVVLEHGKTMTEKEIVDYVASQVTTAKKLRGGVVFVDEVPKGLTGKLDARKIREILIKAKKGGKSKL
# Chain of Thyrotropin receptor (Homo sapiens) (P16473 whole entry, looked up): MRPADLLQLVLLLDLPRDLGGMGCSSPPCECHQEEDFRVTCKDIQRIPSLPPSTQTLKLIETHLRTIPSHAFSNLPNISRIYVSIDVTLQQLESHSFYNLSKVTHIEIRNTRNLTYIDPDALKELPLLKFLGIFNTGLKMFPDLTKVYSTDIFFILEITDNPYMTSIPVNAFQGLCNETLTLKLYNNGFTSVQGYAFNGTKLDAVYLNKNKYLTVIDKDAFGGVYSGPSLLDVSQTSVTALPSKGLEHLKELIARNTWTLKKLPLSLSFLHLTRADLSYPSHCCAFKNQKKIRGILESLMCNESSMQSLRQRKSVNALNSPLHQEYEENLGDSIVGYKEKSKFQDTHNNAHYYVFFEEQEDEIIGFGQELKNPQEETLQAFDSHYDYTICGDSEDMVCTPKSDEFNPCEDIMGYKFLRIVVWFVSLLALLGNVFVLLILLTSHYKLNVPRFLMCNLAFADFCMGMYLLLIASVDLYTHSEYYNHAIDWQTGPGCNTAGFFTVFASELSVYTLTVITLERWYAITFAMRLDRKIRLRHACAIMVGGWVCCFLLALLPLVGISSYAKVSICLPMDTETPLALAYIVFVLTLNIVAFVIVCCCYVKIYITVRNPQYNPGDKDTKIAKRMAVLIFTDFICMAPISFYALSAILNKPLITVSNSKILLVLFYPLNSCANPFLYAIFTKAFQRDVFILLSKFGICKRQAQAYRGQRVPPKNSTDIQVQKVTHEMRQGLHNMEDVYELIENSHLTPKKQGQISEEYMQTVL
smiles,measurement,setting,value
CCCCCCCCCCCCCCCC(=O)OC/C=C(C)/C=C/C=C(C)/C=C/C1=C(C)CCCC1(C)C,Potency,[1],inactive
same,Potency,[2],inactive
same,Potency,[3],inactive
same,Potency,[4],inactive
same,Potency,[5],inactive
same,Potency,[6],inactive
same,Potency,[7],inactive
same,Potency,[8],inactive
CN(C)CC[C@@H](c1ccc(Br)cc1)c1ccccn1,Potency,[1],inactive
same,Potency,[2],inactive
same,Potency,[3],inactive
same,Potency,[4],inactive
same,Potency,[6],inactive
same,Potency,[7],inactive
CC(CN)CCCN (stereo not drawn),Potency,[1],inactive
same,Potency,[2],inactive
same,Potency,[3],inactive
same,Potency,[4],inactive
same,Potency,[5],inactive
same,Potency,[6],inactive
same,Potency,[9],inactive
same,Potency,[10],inactive
same,Potency,[8],inactive
Oc1ccc(O)c2c(O)cccc12,Potency,[1],inactive
same,Potency,[2],inactive
same,Potency,[3],inactive
same,Potency,[4],inactive
same,Potency,[5],inactive
same,Potency,[6],inactive
same,Potency,[9],inactive
same,Potency,[10],inactive
same,Potency,[8],inactive
CN1CCC[C@@H]1c1cccnc1,Potency,[1],inactive
same,Potency,[2],inactive
same,Potency,[3],inactive
same,Potency,[4],inactive
same,Potency,[5],inactive
same,Potency,[7],inactive
C=CC[N+]1([C@H]2C[C@H]3[C@@H]4CC[C@H]5C[C@H](OC(C)=O)[C@@H](N6CCCCC6)C[C@]5(C)[C@H]4CC[C@]3(C)[C@H]2OC(=O)CC)CCCCC1,Potency,[1],inactive
same,Potency,[2],inactive
same,Potency,[3],inactive
same,Potency,[4],inactive
same,Potency,[5],inactive
same,Potency,[6],inactive
same,Potency,[7],inactive
same,Potency,[8],inactive
O=C1Nc2cc(Cl)ccc2Oc2ccccc21,Potency,[1],inactive
same,Potency,[2],inactive
same,Potency,[3],inactive
same,Potency,[4],inactive
same,Potency,[5],inactive
same,Potency,[8],inactive
O=C=NC1CCC(CC2CCC(N=C=O)CC2)CC1 (stereo not drawn),Potency,[1],inactive
same,Potency,[2],inactive
same,Potency,[3],inactive
same,Potency,[4],inactive
same,Potency,[5],inactive
same,Potency,[6],inactive
same,Potency,[8],inactive
CC[C@H](C)[C@@H](C(=O)O)n1sc2ccccc2c1=O,Potency,[1],inactive
same,Potency,[2],17.8 µM (active)
same,Potency,[3],inactive
same,Potency,[4],inactive
same,Potency,[5],inactive
same,Potency,[6],inactive
same,Potency,[8],inactive
Cc1ncsc1CCO,Potency,[1],inactive
same,Potency,[2],inactive
same,Potency,[3],inactive
same,Potency,[4],inactive
same,Potency,[5],inactive
same,Potency,[6],inactive
same,Potency,[7],inactive
same,Potency,[8],inactive
O=c1c2ccccc2nnn1CCl,Potency,[1],inactive
same,Potency,[2],inactive
same,Potency,[3],inactive
same,Potency,[4],inactive
same,Potency,[5],inactive
same,Potency,[7],inactive
same,Potency,[8],inactive
COC(Cc1ccccc1)OC,Potency,[1],inactive
same,Potency,[2],inactive
same,Potency,[3],inactive
same,Potency,[4],inactive
same,Potency,[5],inactive
same,Potency,[6],inactive
same,Potency,[8],inactive
CC(C)NCC(O)c1cc(O)cc(O)c1 (stereo not drawn),Potency,[1],inactive
same,Potency,[2],inactive
same,Potency,[3],inactive
same,Potency,[4],inactive
same,Potency,[5],inactive
same,Potency,[7],inactive
same,Potency,[10],inactive
same,Potency,[8],10.6 µM (active)
CC(=O)SCc1ccco1,Potency,[1],inactive
same,Potency,[2],inactive
same,Potency,[3],inactive
same,Potency,[4],inactive
same,Potency,[5],inactive
same,Potency,[6],inactive
same,Potency,[7],inactive
same,Potency,[8],inactive
Cc1cc(C)c(S(=O)(=O)O)cc1N=Nc1cc(S(=O)(=O)O)c2ccccc2c1O,Potency,[1],54.5 µM (active)
same,Potency,[2],1.42 µM (active)
same,Potency,[3],61.1 µM (active)
same,Potency,[4],61.1 µM (active)
same,Potency,[5],inactive
same,Potency,[6],inactive
same,Potency,[7],34.4 µM (active)
same,Potency,[8],inactive
O=C(O)Cn1c(C(=O)Nc2nc(-c3ccccc3Cl)cs2)cc2ccccc21,Potency,[1],inactive
same,Potency,[2],13.8 µM (active)
same,Potency,[3],inactive
same,Potency,[4],inactive
same,Potency,[5],inactive
same,Potency,[7],inactive
same,Potency,[9],inactive
same,Potency,[10],inactive
same,Potency,[8],inactive
CC(=O)N(CC(=O)N(C)C)c1ccccc1,Potency,[1],inactive
same,Potency,[2],inactive
same,Potency,[3],inactive
same,Potency,[4],inactive
same,Potency,[5],inactive
same,Potency,[6],inactive
same,Potency,[9],inactive
same,Potency,[10],inactive
same,Potency,[8],inactive
CN(C)CCCNCCCN,Potency,[1],inactive
same,Potency,[2],inactive
same,Potency,[3],inactive
same,Potency,[4],inactive
same,Potency,[5],inactive
same,Potency,[6],inactive
same,Potency,[7],inactive
same,Potency,[8],inactive
Oc1ccc2c(c1)OCO2,Potency,[1],inactive
same,Potency,[2],inactive
same,Potency,[3],inactive
same,Potency,[4],inactive
same,Potency,[5],inactive
same,Potency,[6],inactive
same,Potency,[7],inactive
same,Potency,[8],inactive
C=C(C)C(=O)OC(C)C,Potency,[1],inactive
same,Potency,[2],inactive
same,Potency,[3],inactive
same,Potency,[4],inactive
same,Potency,[5],inactive
same,Potency,[6],inactive
same,Potency,[7],inactive
same,Potency,[8],inactive
CC1=CCC(C(C)C)C=C1 (stereo not drawn),Potency,[1],inactive
same,Potency,[2],inactive
same,Potency,[3],inactive
same,Potency,[4],inactive
same,Potency,[6],inactive
same,Potency,[7],inactive
ClC(Cl)(Cl)c1ccc(C(Cl)(Cl)Cl)cc1,Potency,[1],inactive
same,Potency,[2],inactive
same,Potency,[3],inactive
same,Potency,[4],inactive
same,Potency,[5],inactive
same,Potency,[6],inactive
same,Potency,[7],inactive
same,Potency,[8],inactive
CC(Cc1cccc(C(F)(F)F)c1)NCCOC(=O)c1ccccc1 (stereo not drawn),Potency,[1],inactive
same,Potency,[2],inactive
same,Potency,[3],inactive
same,Potency,[4],inactive
same,Potency,[5],inactive
same,Potency,[6],inactive
same,Potency,[8],inactive
Cl/C(=C\n1cncn1)c1ccc(Cl)cc1Cl,Potency,[1],inactive
same,Potency,[2],inactive
same,Potency,[3],inactive
same,Potency,[4],inactive
same,Potency,[6],inactive
same,Potency,[7],inactive
same,Potency,[9],inactive
same,Potency,[10],inactive
same,Potency,[8],inactive
CC(=O)Nc1ccc(/C=N/NC(N)=S)cc1,Potency,[1],inactive
same,Potency,[2],inactive
same,Potency,[3],inactive
same,Potency,[4],inactive
same,Potency,[6],inactive
same,Potency,[7],inactive
same,Potency,[8],inactive
CCCCCCCCCCCCCCCCCBr,"viability change, negative = cytotoxic",[1],-2.8% [at 19 µM]
same,"activity change, negative = inhibition",[2],3.44% [at 23.6 µM]
same,"viability change, negative = cytotoxic",[3],-1.41% [at 19 µM]
same,"activity change, negative = cytotoxicity",[4],0.897% [at 19 µM]
same,"viability change, negative = cytotoxic",[7],2.64% [at 19 µM]
CN(c1nccc(=O)[nH]1)C1CCN(c2nc3ccccc3n2Cc2ccc(F)cc2)CC1,Potency,[1],inactive
same,Potency,[2],inactive
same,Potency,[3],inactive
same,Potency,[4],inactive
same,Potency,[6],inactive
same,Potency,[7],inactive
same,Potency,[8],inactive
CC(=O)O[C@H]1C[C@@H]2CC[C@@H]3[C@H](CC[C@@]4(C)[C@H]3C[C@H]([N+]3(C)CCCCC3)[C@@H]4OC(C)=O)[C@@]2(C)C[C@@H]1N1CCCCC1,Potency,[1],inactive
same,Potency,[2],inactive
same,Potency,[3],inactive
same,Potency,[4],inactive
same,Potency,[6],inactive
same,Potency,[7],inactive
same,Potency,[8],inactive
COc1ccc(C(C)=O)cc1,Potency,[1],inactive
same,Potency,[2],inactive
same,Potency,[3],inactive
same,Potency,[4],inactive
same,Potency,[6],inactive
same,Potency,[7],inactive
CCCCC(CC)COCCCN (stereo not drawn),Potency,[1],inactive
same,Potency,[2],inactive
same,Potency,[3],inactive
same,Potency,[4],inactive
same,Potency,[7],inactive
same,Potency,[10],inactive
same,Potency,[8],inactive
